{
  "source": "ChEMBL document CHEMBL4513216",
  "about": "“Probing the Open Global Health Chemical Diversity Library for Multistage-Active Starting Points for Next-Generation Antimalarials” (ACS Infect Dis, 2020)",
  "note": "The campaign covered roughly 69,000 compounds. About 8,600 (12%) showed an effect of 50% or more. The sample as a whole holds a higher share of strong results than the screen did.",
  "data": [
    {"test_system": "Plasmodium berghei", "experiment": "Screen against P. berghei liver stage (PbLuc), transformed with Luciferase, at 10uM", "type": "functional, HepG2", "conditions": "tested at 10 uM", "units": {"INHIBITION": "%"}, "values": [
      {"smiles": "Cc1nc(C)n(CC2CN(CCOc3cccc(F)c3)CCO2)n1", "note": "(stereo not given)", "INHIBITION": -21.7},
      {"smiles": "Cc1cc(C(=O)NCc2ccco2)nn1C", "INHIBITION": 10.075},
      {"smiles": "CS(=O)(=O)N1CCOCC12CCN(Cc1ccc(F)cc1)CC2", "INHIBITION": 57.3},
      {"smiles": "CCOC(=O)C1(O)CCN(C(=O)Nc2cccc(F)c2)CC1", "INHIBITION": -16.9},
      {"smiles": "OCc1cn(Cc2cccc(F)c2)nn1", "INHIBITION": 28.5},
      {"smiles": "Cc1nnc2n1CCN(Cc1ncc(-c3ccccc3)o1)C2", "INHIBITION": -25.4},
      {"smiles": "C[C@]1(O)CCN(Cc2nccs2)C[C@@H]1Oc1cccc(F)c1", "INHIBITION": 26.3},
      {"smiles": "COc1ccc(-c2cc(C(=O)NCCn3ccnc3)n(C)n2)cc1", "INHIBITION": -5.8},
      {"smiles": "Cn1cccc1CN1CCC2(CCCN(C(=O)c3cnccn3)C2)C1", "note": "(stereo not given)", "INHIBITION": 2.01},
      {"smiles": "O=C(NCc1ccc2c(c1)OCO2)c1ccc(N2CCCCC2)nn1", "INHIBITION": 33.4},
      {"smiles": "CCN(CCC1CCN(C(=O)NCc2nncn2CC)CC1)CC1CC1", "INHIBITION": -38.2},
      {"smiles": "COCCN1C(=O)CCC12CCN(C(=O)CNC(C)=O)CC2", "INHIBITION": -49.2},
      {"smiles": "O=C(c1cccc2ncccc12)N1CCCC(n2ccnc2)C1", "note": "(stereo not given)", "INHIBITION": 27.72},
      {"smiles": "N#Cc1ccc(CCC(=O)N2CCC(CN3CCOCC3)CC2)cc1", "INHIBITION": 37.7},
      {"smiles": "O=C(CCCSc1ccc(NC(=O)C2CC2)nn1)NCC1CCCO1", "note": "(stereo not given)", "INHIBITION": 34.6},
      {"smiles": "c1cnc(N2C[C@H]3CCN(CCN4CCCC4)C[C@H]3C2)cn1", "INHIBITION": 57.5},
      {"smiles": "CCOc1c(F)cccc1C(=O)N(C)CCn1cccn1", "INHIBITION": -27.6},
      {"smiles": "CN1CCN(C[C@H]2OC[C@@H]3CCN(C(=O)c4cnccn4)C[C@@H]32)CC1", "INHIBITION": 31.4},
      {"smiles": "C1CN(CC2CC2)C(COCC2CC2)c2nnn(CC3CC3)c21", "note": "(stereo not given)", "INHIBITION": 15.6},
      {"smiles": "CC(Cn1cccn1)NC(=O)NCc1cccnc1OC1CCCC1", "note": "(stereo not given)", "INHIBITION": -21.7},
      {"smiles": "Cc1cnn(CC(C)Nc2nc3ccccc3o2)c1", "note": "(stereo not given)", "INHIBITION": 21.8},
      {"smiles": "Cc1nc(CN2C(=O)CCC23CCN(c2ncccc2C)CC3)cs1", "INHIBITION": 37.2},
      {"smiles": "CCc1ccc(CNC(=O)NCc2nnc3n2CCC3)s1", "INHIBITION": 25.1},
      {"smiles": "CCNC(=O)N(CCCO)C1CCCc2ccccc21", "note": "(stereo not given)", "INHIBITION": 45.7},
      {"smiles": "O=C(CNCCn1cccn1)NCC1(c2ccccc2)CCC1", "INHIBITION": 72.8},
      {"smiles": "O=C(c1cscn1)N1CCC2(CN(Cc3ccoc3)C2)C1", "INHIBITION": 34.4},
      {"smiles": "O=C(O)c1cc(S(=O)(=O)Nc2cc(F)cc(F)c2)cc2c1OCCO2", "INHIBITION": 40},
      {"smiles": "Cc1ccccc1OCCN1CCCC1CS(N)(=O)=O", "note": "(stereo not given)", "INHIBITION": -55.2},
      {"smiles": "COc1ccc(N(C(=O)c2ccccn2)C(C)C)cc1F", "INHIBITION": 50.8},
      {"smiles": "COc1ccccc1OC1(C(=O)O)CCN(c2ccccn2)CC1", "INHIBITION": 40.5},
      {"smiles": "c1cnc(N2CCN3C[C@H](Oc4cncnc4)C[C@H]3C2)nc1", "INHIBITION": 34.5},
      {"smiles": "O=C(Cc1cccnc1)N1CCCC(c2cc(C(F)(F)F)[nH]n2)C1", "note": "(stereo not given)", "INHIBITION": 50.8},
      {"smiles": "COc1c(C2CCCN2CC(=O)N2CCCCC2)c(C)nn1C", "note": "(stereo not given)", "INHIBITION": 8.12},
      {"smiles": "CC(NC(=O)CCCC(=O)c1cccs1)c1nnc2n1CCC2", "note": "(stereo not given)", "INHIBITION": 7.12},
      {"smiles": "Cc1c[nH]c(C(=O)N2CCn3nc(C(=O)NC4CC4)cc3C2)n1", "INHIBITION": 53.7},
      {"smiles": "Cc1c(C)n(Cc2ccccn2)c2nc3c(c(N)c12)CCCCC3", "INHIBITION": 55.3},
      {"smiles": "CC(C)CN(Cc1ccsc1)C(=O)CCCn1cncn1", "INHIBITION": 62.8},
      {"smiles": "Cc1csc(CN(C)C(C)C(=O)N2CCc3ccccc3C2)n1", "note": "(stereo not given)", "INHIBITION": 38},
      {"smiles": "CC(C(=O)Nc1cccc(Cl)c1)N1CCN(Cc2ncc[nH]2)CC1", "note": "(stereo not given)", "INHIBITION": 4.52},
      {"smiles": "CC(C)CO[C@H]1CN(S(=O)(=O)c2cn(C)cn2)[C@@H]2CCCO[C@H]12", "INHIBITION": 53.9},
      {"smiles": "COc1cccc(-n2nnc(C(=O)N3CCCCCC3)c2C)c1", "INHIBITION": 2.845},
      {"smiles": "O=c1oc(-c2cccs2)nn1CC(O)c1ccccc1", "note": "(stereo not given)", "INHIBITION": 0.547},
      {"smiles": "O=C(Nc1cc(C(F)(F)F)c[nH]c1=O)C1CCCCN1", "note": "(stereo not given)", "INHIBITION": -5.51},
      {"smiles": "CN(C)C(=O)c1c[nH]nc1C1CCN(S(=O)(=O)c2ccc(Cl)cc2)CC1", "INHIBITION": 24.8},
      {"smiles": "COCCN(C)C[C@@H]1CCC[C@@H]2CN(Cc3ccc(OC)nc3)C[C@@H]21", "INHIBITION": 20.1},
      {"smiles": "CNC(=O)NC(=O)C(C)N1CCC(c2c[nH]c3ccc(OC)cc23)CC1", "note": "(stereo not given)", "INHIBITION": 61.5},
      {"smiles": "CN(C)CC1COCCN1C(=O)c1ccccc1C(=O)c1ccccc1", "note": "(stereo not given)", "INHIBITION": 22.6},
      {"smiles": "O=C(NCc1ccc(-n2cncn2)nc1)c1cnccn1", "INHIBITION": 48.3},
      {"smiles": "CN(Cc1ccc(C2CC(=O)Nc3n[nH]cc32)o1)S(C)(=O)=O", "note": "(stereo not given)", "INHIBITION": -38.1},
      {"smiles": "O=c1[nH]cc(Nc2ccccc2)c(=O)[nH]1", "INHIBITION": 43.8},
      {"smiles": "Cc1cc(C(F)(F)F)c2c(=O)n(Cc3ccon3)n(C)c2n1", "INHIBITION": 14.3},
      {"smiles": "Cc1nn(C)cc1-c1cc(-c2cn(C)nc2C)n(CC(=O)NC2CC2)n1", "INHIBITION": 15.2},
      {"smiles": "CCN(CC)C(=O)CSc1nc2cc(C)nc-2c(O)n1CC", "INHIBITION": 42.4},
      {"smiles": "O=C(N1CCCCC1)N1CCN(CC(O)c2ccc(F)cc2)CC1", "note": "(stereo not given)", "INHIBITION": 9.25},
      {"smiles": "CC(C)C(NC(=O)NCCNc1ccccn1)c1cccs1", "note": "(stereo not given)", "INHIBITION": 50.4},
      {"smiles": "Cn1ccnc1CN1CCc2onc(COCC3CC3)c2C1", "INHIBITION": 19.6},
      {"smiles": "CN(C)c1cnn(CC(=O)N2CCN(c3ccccc3)CC2)c(=O)c1", "INHIBITION": 53.7},
      {"smiles": "CC(C)c1nc(CN2CCCCC2)cs1", "INHIBITION": 47.9},
      {"smiles": "Fc1ccc(Br)c(NCc2nnsc2Cl)c1", "INHIBITION": 43.1},
      {"smiles": "Cc1c(C(=O)NCC(C)C)nnn1-c1cccc2c1CCN(C)C2", "INHIBITION": 56.1},
      {"smiles": "CCNc1nc(C)c(C(=O)N(C)Cc2nc(CC)no2)s1", "INHIBITION": 20.9},
      {"smiles": "CC(Cn1cncn1)NC(=O)Nc1ccc(F)cc1OCC1CC1", "note": "(stereo not given)", "INHIBITION": -21.1},
      {"smiles": "N#Cc1cn(C2CC2)c(=O)n(CC(O)c2ccc(F)cc2)c1=O", "note": "(stereo not given)", "INHIBITION": 35.85},
      {"smiles": "CSCCC(C)NC(=O)N1CCSC(C)(C)C1", "note": "(stereo not given)", "INHIBITION": 14.9},
      {"smiles": "Cc1ccccc1OCCCC(=O)NCc1ccnc(O)c1", "INHIBITION": 9.6},
      {"smiles": "COCCN1CCC(C(=O)c2cc(F)ccc2F)CC1", "INHIBITION": 5.03},
      {"smiles": "CC(CCc1ccc(O)cc1)NC1CCN(C(=O)C(C)C)CC1", "note": "(stereo not given)", "INHIBITION": 42.1},
      {"smiles": "c1cnn(C2CN(c3ncnc4[nH]ccc34)C2)c1", "INHIBITION": -4.73},
      {"smiles": "Cc1ccc(OCC(C)NS(C)(=O)=O)cc1C", "note": "(stereo not given)", "INHIBITION": 15.7},
      {"smiles": "Cc1ccc(S(=O)(=O)NCc2cccc(C(=O)N3CCCC3)c2)cc1F", "INHIBITION": -51.5}
    ]}
  ]
}
